From PubChem BioAssay (NCI)
The panel holds about 83,000 compounds, 20% with a hit somewhere; the sample as a whole holds those more often.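 Treatment: one concentration, 48 hours, 96-well format. Scoring: percent growth, with anything below 10 considered active.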 A number with no mark means an inactive call. Activity calls are given as the source filed them.

These molecules were tested on HOP-62 NSCLC (assay: NCI-60 one-dose screen, 48 h (100 = growth as untreated, 0 = no growth, -100 = all killed)). Details: 10 µM unless noted.

Row | Structure (SMILES) | growth
1 | CC(=O)Nc1ccc2c(c1)Cc1c(F)cccc1-2 | 116%
2 | COc1ccc(-c2cncnc2N)cc1OC | -100% (active)
3 | CN(C)c1ccc2cc(-c3ccc(Cl)c(Cl)c3)c(N)nc2c1 | 66.2%
4 | O=C(Nc1ccccn1)[C@H](O)[C@@H](O)C(=O)N1CCOCC1 | 104%
5 | O=C(NC(=S)Nc1ccc(-c2nc3ccccc3[nH]2)cc1)c1ccc2ccccc2c1 | 8.8% (active)
6 | CCCCCCN(CCCCCC)CC(O)c1cccc2ccc(Cl)cc12 (stereo not drawn) | 31.8%
7 | Cc1ccc(S(=O)(=O)N(CC[C@@H]2C[C@H]2c2cc3ccccc3o2)C(=O)NC2CCCCC2)cc1 | 93.1%
8 | Clc1ccc2[nH]c3c(NCCCN4CCOCC4)ncnc3c2c1 | 83.5%
9 | Fc1ccc(Nc2ccc3cc(OCCCN4CCOCC4)ccc3n2)cc1F | 65.9%
10 | CNC(=O)NCC1OC(n2cnc3c(NC(=O)Nc4ccccc4)ncnc32)C2OC(C)(C)OC12 (stereo not drawn) | 99.3%
11 | CCN(CC)CCOC(=O)Nc1ccccc1Cl | 102%
12 | N=C(N)c1ccc(-c2ccc(-c3ccc(Cl)c(Cl)c3)o2)cc1 | 42.3%
13 | Cc1[nH]c(-c2nc3ccccc3[nH]2)c(C)c1C(=O)N1CCc2sccc2C1 | 98.2%
14 | CC(C)(C)c1ccc(C(=O)Nc2sc3c(c2C(N)=O)CCC(=O)C3)cc1 | 26.5%
15 | Cc1nc(Nc2ccccn2)sc1C(=O)/C=C/c1ccc(Br)cc1 | 63.4%
16 | C/C(=N\NC(=O)Cn1c(-c2ccc(S(C)(=O)=O)cc2)nc2cc(Cl)ccc21)c1ccc(Cl)cc1 | 80.9%
17 | CCOC(=O)c1c(C)[nH]c(C(=O)CCC(=O)OC)c1C | 98.7%
18 | C=C1C(=O)O[C@H]2[C@H]1CC/C(COC(=O)NCc1ccc(Cn3c(=O)sn(CCCCl)c3=O)cc1)=C\CC[C@@]1(C)O[C@@H]21 | 87.2%
19 | COc1cc(C2C=C(c3cccc(NC(C)=O)c3)Nc3ncnn32)cc(OC)c1OC (stereo not drawn) | 62.6%
20 | O=C(Oc1ccc[nH]c1=O)c1cc([N+](=O)[O-])cc([N+](=O)[O-])c1 | 97.2%

Row | Structure (SMILES) | growth
21 | COc1ccc(Oc2nc(Nc3ccc(N4CCOCC4)nc3)ncc2NC(=O)c2cc(OC)cc(OC)c2)cc1 | 82.6%
22 | COC(=O)c1ccc2oc(NC(=O)c3ccc(N4CCOCC4)c([N+](=O)[O-])c3)nc2c1 | 82.3%
23 | O=C1Nc2ccccc2/C1=N/N=C/c1ccc(OC2OC(CO)C(O)C(O)C2O)cc1 (stereo not drawn) | 103%
24 | C=CC(=O)Nc1cccc(C)c1Nc1cc(-c2cccnc2Cc2c(C)c(OC)cc(OC)c2C)ncn1 | -38% (active)
25 | OC(COc1cccc2ccccc12)CN1CCN(c2ccccc2)CC1 (stereo not drawn) | 90.4%
26 | CC(=O)Nc1cccc(C2=CC(c3ccc(C)cc3)n3ncnc3N2)c1 (stereo not drawn) | 101%
27 | O=C(CC12CC3CC(CC(C3)C1)C2)NCCOCCOCCNC(=O)c1cc2c(o1)C(=O)c1ccccc1C2=O | -58.3% (active)
28 | N=C(N)c1ccc(-c2ccc(/C=C/c3ccccc3)s2)cc1 | 33.3%
29 | CNC1(C#N)CCN(Cc2ccccc2)CC1 | 87.2%
30 | O=C(/C=C/C12c3ccccc3C(c3ccccc31)C1C(=O)N(c3ccccc3)C(=O)C12)c1ccc(Cl)cc1 (stereo not drawn) | 23.5%
31 | CCNCCNc1cc(-c2ccc(Cl)cc2)c(C#N)c2nc3ccccc3n12 | 1.55% (active)
32 | CN(C)c1ccc2cc(-c3ccccc3F)c(N)nc2c1 | 37.4%
33 | O=C1Nc2ccccc2/C1=N/N=C/c1c[nH]c2ccccc12 | 67.3%
34 | COc1ccc(/C=C(\C#N)n2nnc3ccccc32)cc1 | 26.2%
35 | N#Cc1c(Oc2ccc([N+](=O)[O-])cc2)nc2sc3cc(Cl)ccc3n2c1=N | 107%
36 | O=C(NCCOCCOCCOCCNC(=O)c1cc2c(o1)C(=O)c1ccccc1C2=O)NC12CC3CC(CC(C3)C1)C2 | -58% (active)
37 | O=C(Oc1ccc([N+](=O)[O-])cc1)c1ccc(CBr)cc1 | 139%
38 | CCn1c(Sc2nnc(NC(=O)CCN3CCCC3)s2)nc2c1c(=O)n(C)c(=O)n2C | 103%
39 | CC(=[N-])N1CCC[C@@H](Nc2c3ccccc3nc3ccccc23)C1.[Cl][Pt].[NH-]CCC[NH-] | 51.9%

Each molecule was assayed on NCI-H460 lung in the same assay as above. Details: 10 µM unless noted.

Row | Structure (SMILES) | growth
40 | CC(=O)Nc1ccc2c(c1)Cc1c(F)cccc1-2 | 92.2%
41 | COc1ccc(-c2cncnc2N)cc1OC | 98.6%
42 | CN(C)c1ccc2cc(-c3ccc(Cl)c(Cl)c3)c(N)nc2c1 | 27.6%
43 | O=C(Nc1ccccn1)[C@H](O)[C@@H](O)C(=O)N1CCOCC1 | 105%
44 | O=C(NC(=S)Nc1ccc(-c2nc3ccccc3[nH]2)cc1)c1ccc2ccccc2c1 | 5.41% (active)
45 | CCCCCCN(CCCCCC)CC(O)c1cccc2ccc(Cl)cc12 (stereo not drawn) | 44%
46 | Cc1ccc(S(=O)(=O)N(CC[C@@H]2C[C@H]2c2cc3ccccc3o2)C(=O)NC2CCCCC2)cc1 | 104%
47 | Clc1ccc2[nH]c3c(NCCCN4CCOCC4)ncnc3c2c1 | 69.3%
48 | Fc1ccc(Nc2ccc3cc(OCCCN4CCOCC4)ccc3n2)cc1F | 36.6%
49 | CNC(=O)NCC1OC(n2cnc3c(NC(=O)Nc4ccccc4)ncnc32)C2OC(C)(C)OC12 (stereo not drawn) | 101%
50 | CCN(CC)CCOC(=O)Nc1ccccc1Cl | 104%
51 | N=C(N)c1ccc(-c2ccc(-c3ccc(Cl)c(Cl)c3)o2)cc1 | -68.8% (active)
52 | Cc1[nH]c(-c2nc3ccccc3[nH]2)c(C)c1C(=O)N1CCc2sccc2C1 | 94.4%
53 | CC(C)(C)c1ccc(C(=O)Nc2sc3c(c2C(N)=O)CCC(=O)C3)cc1 | -10.7% (active)
54 | Cc1nc(Nc2ccccn2)sc1C(=O)/C=C/c1ccc(Br)cc1 | 92%
55 | C/C(=N\NC(=O)Cn1c(-c2ccc(S(C)(=O)=O)cc2)nc2cc(Cl)ccc21)c1ccc(Cl)cc1 | 82.8%
56 | CCOC(=O)c1c(C)[nH]c(C(=O)CCC(=O)OC)c1C | 110%
57 | C=C1C(=O)O[C@H]2[C@H]1CC/C(COC(=O)NCc1ccc(Cn3c(=O)sn(CCCCl)c3=O)cc1)=C\CC[C@@]1(C)O[C@@H]21 | 101%
58 | COc1cc(C2C=C(c3cccc(NC(C)=O)c3)Nc3ncnn32)cc(OC)c1OC (stereo not drawn) | 14.6%
59 | O=C(Oc1ccc[nH]c1=O)c1cc([N+](=O)[O-])cc([N+](=O)[O-])c1 | 111%

Row | Structure (SMILES) | growth
60 | COc1ccc(Oc2nc(Nc3ccc(N4CCOCC4)nc3)ncc2NC(=O)c2cc(OC)cc(OC)c2)cc1 | 82.3%
61 | COC(=O)c1ccc2oc(NC(=O)c3ccc(N4CCOCC4)c([N+](=O)[O-])c3)nc2c1 | 105%
62 | O=C1Nc2ccccc2/C1=N/N=C/c1ccc(OC2OC(CO)C(O)C(O)C2O)cc1 (stereo not drawn) | 111%
63 | C=CC(=O)Nc1cccc(C)c1Nc1cc(-c2cccnc2Cc2c(C)c(OC)cc(OC)c2C)ncn1 | 4.5% (active)
64 | OC(COc1cccc2ccccc12)CN1CCN(c2ccccc2)CC1 (stereo not drawn) | 106%
65 | CC(=O)Nc1cccc(C2=CC(c3ccc(C)cc3)n3ncnc3N2)c1 (stereo not drawn) | 107%
66 | O=C(CC12CC3CC(CC(C3)C1)C2)NCCOCCOCCNC(=O)c1cc2c(o1)C(=O)c1ccccc1C2=O | -72.6% (active)
67 | N=C(N)c1ccc(-c2ccc(/C=C/c3ccccc3)s2)cc1 | -60.1% (active)
68 | CNC1(C#N)CCN(Cc2ccccc2)CC1 | 108%
69 | O=C(/C=C/C12c3ccccc3C(c3ccccc31)C1C(=O)N(c3ccccc3)C(=O)C12)c1ccc(Cl)cc1 (stereo not drawn) | -17.5% (active)
70 | CCNCCNc1cc(-c2ccc(Cl)cc2)c(C#N)c2nc3ccccc3n12 | -55.1% (active)
71 | CN(C)c1ccc2cc(-c3ccccc3F)c(N)nc2c1 | 15.9%
72 | O=C1Nc2ccccc2/C1=N/N=C/c1c[nH]c2ccccc12 | 63%
73 | COc1ccc(/C=C(\C#N)n2nnc3ccccc32)cc1 | 2.42% (active)
74 | N#Cc1c(Oc2ccc([N+](=O)[O-])cc2)nc2sc3cc(Cl)ccc3n2c1=N | 96.5%
75 | O=C(NCCOCCOCCOCCNC(=O)c1cc2c(o1)C(=O)c1ccccc1C2=O)NC12CC3CC(CC(C3)C1)C2 | -71% (active)
76 | O=C(Oc1ccc([N+](=O)[O-])cc1)c1ccc(CBr)cc1 | 100%
77 | CCn1c(Sc2nnc(NC(=O)CCN3CCCC3)s2)nc2c1c(=O)n(C)c(=O)n2C | 112%
78 | CC(=[N-])N1CCC[C@@H](Nc2c3ccccc3nc3ccccc23)C1.[Cl][Pt].[NH-]CCC[NH-] | 0.597% (active)
